# Reference: the supplement of paper PMC6555819
# Tested on: VDR:RXRa (NR concentration 270 nM, RXRa partner concentration 90 nM)
# Assay: PBM binding z-score (relative to random genomic background probes); higher = stronger binding; sequences stand for … in GC…GCGATTGACAGCGTAGAATGAAGG
# Description: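 Protein-binding microarray (Agilent 4x180K custom design, double-stranded 60-nt probes: 5' GC cap, 34-nt variable region, 24-nt constant primer region; full probe sequence given). Purified or IVT nuclear receptor:RXRα heterodimers (3:1 NR:RXRα, mostly 270:90 nM) or homodimers were incubated for 1 h in PBS with 2% milk and no ligand, then detected with Alexa488 antibodies. Fluorescence from o1-orientation probes (~5 replicates averaged) was converted to z-scores against 500 random hg19 background probes. Variable regions are seed direct-repeat (DR0–DR5) sites, all their single-nucleotide variants and half-site ablations.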
row,Sequence,PBM binding z-score
1,CCTGCTAGGTCATGGTCAGCCAATCTACAGTATG,1.71
2,ACAGACAGGTGAGAGAAGGTAACTCAGCTGGACG,-0.382
3,TCTTGTAGATCAAGCAGGTTAAGAATGCCTGAGT,0.48
4,ATATGTAGGTTAGCTGGGGTCGTTCAGACTAGGC,4.67
5,CCAGACAGGTGATAAGGTAACTCAGCCTCGATTA,-0.000379
6,CCTACTGGGCAATCAGGTCATTGATATCAACGTT,2.83
7,ACTAGTTGGTCAGCTGAGGTCCCACACAATTCGG,-0.0724
8,GCTTGCGGGTCAAAGGTTATAGCATGAATAGAAT,5.03
9,CGTCAAAGTTCAACTAAGGTAAAGTAAAGCACGC,4.64
10,ATCTCTAGGTAAAGATAGTTCAGCGAATGCAAAT,1.08
11,CCGAATGGGGCAGAAAGGTTACCATACCATCCGG,1.33
12,ATCGAAAGGTCGAAGGTGAGTAGACCCACCCGAA,2.43
13,TGTCAAAGTTCAAACGTAACGTAAGTATCCACAC,4.68
14,CCAGACAGGGGAGAAGGTAACTCAGCCTCGATTA,-0.544
15,TCTCGGAGGACACGCAGGTCAGAGCTTTCCAGAG,1.58
16,TTACCAAGCTGAAAGGTCGTTGATGCACGCCTTG,1.07
17,CCAGACAGGTGAGAAGGTAACTCGGCCTCGATTA,-0.138
18,CGCCCAAGGTCAAGGTCAGTGAAAGAGACTCGAA,4.61
19,CGTCCTAGGTCAAGGTCAGTGAAAGAGACTCGAA,3.2
20,GCGACTGGGGCATCACCAGGTTACCATAACTTAA,-0.162

row,Sequence,PBM binding z-score
1,CCTAGCAGGCCAATCTGGGTCACTCGAGGCTTGA,0.491
2,GGGACTGGGGCAAAGCAGGTTACCATAAGGTTGG,0.732
3,TGTCAAAGTGCAAAGGTAACGTAAGTATCCACAC,1.59
4,CCTCGGAGGACAACAGGAGGTCAGAGCGGCCAGA,2.92
5,CCTACTGGGCCCAGGTCATTGATCAGTCAAAGCA,1.7
6,ACAGACAGGTGATGAAGGAAACTCAGGCTATCAT,-0.266
7,AGAACGAGAGCAATGAGTTGATAGCACGGGTGGC,1.96
8,TGAATGTGGTTAAAGATCAGGGAACGTGGCGTCG,-0.219
9,TCGAGTAGGTAACCAATGGGGCATTCAGCTTTCT,-0.172
10,AGAATGAGGTTATACGCAGATCAGGGAAGAAAGT,1.35
11,CGACCAAGGTCAGAGAGGTCAGTGAATGCCGAGT,7.47
12,CAAACTAGGTCTCAGAGGTCAAAGTCCGTGCGTA,5.82
13,CAAACTAGGTCACCGGAAGGTCTAAGTCCGCATG,3.1
14,TTGCCTAGGTCATTCAGGGGCCAGTATAGAAAGC,3.15
15,ATCTCTAGGTAACAAGTTCATTGAAAGAGAGGAC,3.84
16,CAAACTAGGTCACGGTCAAAGTCGGTTTGTGCCA,3.33
17,TCTTGTAGATCAGCAGGCTAAGAAAGCTGGCCAA,-0.106
18,CCTTACGGGTGACGAGGTTATAGCACGACGAGCG,0.935
19,TCTAGTTGGTCACGGCGGTCACACACGACGGGTA,1.82
20,CTCGAAAGGTCGGTTGAGGTGAGGATACGGATAA,2.29
